This is an account of results in article PMC5869772, “Quantitative profiling of BATF family proteins/JUNB/IRF hetero-trimers using Spec-seq”.

The target of this assay is T1, BATF;JUNB (human;human, UniProt Q16520;P17275 1-125;148-347, |).
T1 sequence 1: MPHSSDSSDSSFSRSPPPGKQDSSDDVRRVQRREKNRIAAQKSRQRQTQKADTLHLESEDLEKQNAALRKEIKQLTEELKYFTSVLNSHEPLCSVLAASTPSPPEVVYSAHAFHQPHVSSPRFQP
T1 sequence 2: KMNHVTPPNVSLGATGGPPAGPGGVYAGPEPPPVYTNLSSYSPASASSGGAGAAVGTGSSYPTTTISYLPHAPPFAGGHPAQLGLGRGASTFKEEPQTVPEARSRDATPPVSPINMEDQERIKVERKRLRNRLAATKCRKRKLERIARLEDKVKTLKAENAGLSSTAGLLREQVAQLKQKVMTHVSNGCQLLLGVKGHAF
Kind of assay: Spec-seq (EMSA and sequencing of bound and unbound bands); 100 nM BATFx-JUNB, 1 uM dsDNA library, 50 mM K acetate, 20 mM Tris-acetate, 10 mM Mg acetate, 100 ug/ml BSA, pH 7.9, 10% glycerol, 30 min on ice; native 9% PAGE at 4 C; low values mean tight binding. The note with it: protein: recombinant;recombinant; tags: N-terminal mCherry-TEV, cleaved off;C-terminal 6His; copies: 1;1; dsDNA, one strand shown. The procedure, abridged: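 The protein, at 100 nM, was incubated with 1 μM double-stranded degenerate DNA library for 30 min on ice in NEB Cutsmart buffer with 10% glycerol, then resolved by native 9% PAGE at 4 °C. Excised bound and unbound bands were PCR-barcoded and Illumina-sequenced, and each sequence's relative binding energy in kT is −ln of its bound/unbound read-count ratio.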
(In general: Mobility shift assays separate free from complexed probe on a gel.)
Consider “GATAGTCTCATTTTCACCCCGTGAAACTCAGTCATTGTTCCATTACAGTATCTGT”, for which the binding signal was -0.328 kT.

With “GATAGTCTCATTTTCACCCCGTGAAATTGAGTCATTGTTCCATTACAGTATCTGT”, the binding signal was -0.981 kT.

Turning to “GATAGTCTCATTTTCACCCCGTGAAATGAGGCATTTGTTCCATTACAGTATCTGT”, the binding signal worked out at 0.568 kT.

As for “GATAGTCTCATTTTCACCCCGTGAAATGAGTCTTTTGTTCCATTACAGTATCTGT”, the binding signal is 0.0504 kT.

Regarding “GATAGTCTCATTTTCACCCCGTGAAATGACGCATTTGTTCCATTACAGTATCTGT”, the binding signal was -0.475 kT.

As for “GATAGTCTCATTTTCACCCCGTGAAAATAAGTCATTGTTCCATTACAGTATCTGT”, the binding signal was -0.448 kT.

With “GATAGTCTCATTTTCACCCCGTGAAATGAGTGACTTGTTCCATTACAGTATCTGT”, the binding signal turned out to be 0.0645 kT.

For the sequence “GATAGTCTCATTTTCACCCCGTGAAATGGAGTCATTGTTCCATTACAGTATCTGT”, the binding signal was -0.329 kT.

Consider “GATAGTCTCATTTTCACCCCGTGAAATGAGTCGGTTGTTCCATTACAGTATCTGT”, for which the binding signal stood at 0.0858 kT.

As for “GATAGTCTCATTTTCACCCCGTGAAATGACACAATTGTTCCATTACAGTATCTGT”, the binding signal came out at 0.0803 kT.

For “GATAGTCTCATTTTCACCCCGTGAAATGAGTGAATTGTTCCATTACAGTATCTGT”, the binding signal came out at 0.0809 kT.

For “GATAGTCTCATTTTCACCCCGTGAAATGATGTCATTGTTCCATTACAGTATCTGT”, the binding signal was -0.738 kT.

Turning to “GATAGTCTCATTTTCACCCCGTGAAATGACATCATTGTTCCATTACAGTATCTGT”, the binding signal was -0.531 kT.

With “GATAGTCTCATTTTCACCCCGTGAAATGACGTCCTTGTTCCATTACAGTATCTGT”, the binding signal came out at 0.097 kT.

On to “GATAGTCTCATTTTCACCCCGTGAAAGGACGTCATTGTTCCATTACAGTATCTGT”, for which the binding signal is -0.227 kT.
